The list is not random: actives were taken first. Their share in the collection is about 19%.
KB-V1 MDR tox: KB-V1 MDR subline cytotoxicity. KB-V1 MDR cells viability, CellTiter-Glo, 72 h. Potency, µM (highest dose often 46.1 µM), actives largely listed as cytotoxic. 400,000 compounds, 3.4% hits. AID 1347076; further: nearly all actives have a fitted effect of over 60% in size
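Luminescent ATP read-out (CellTiter-Glo, 10 min) measures survival of drug-selected KB-V1 MDR cells after 72 h, 37 degrees C compound exposure. Medium: phenol-red-free DMEM, 10% FBS. Values from fitted concentration-response curves.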
DT40 TDP1 CPT: DT40-hTDP1 cell growth loss with CPT. chicken DT40 Tdp1-/-;hTDP1 cells + 20 nM CPT, ATP luminescence, 48 h. 420,000 compounds, 12% hits. Potency, µM (doses to about 46.2 µM), without a hit: top-dose activity change, negative = growth inhibition, usual class: inhibitors. AID 686979; further: nearly all actives have a fitted effect of over 55% in size
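Chicken DT40 Tdp1-/- cells complemented with human TDP1, 400 cells/well, exposed to compounds plus 20 nM camptothecin for at least 48 h at 37 C; viability read as ATP content by CellTiter-Glo luminescence.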
HT1080NT lethal: kills 2HG-producing HT-1080-NT fibrosarcoma cells. HT-1080-NT fibrosarcoma viability, CellTiter-Glo ATP luminescence, 48 h. 360,000 compounds, 1.6% hits. Potency, µM (doses to about 46.1 µM), for inactives: at the top dose activity, negative = less viability, most hits filed as cytotoxic;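 further: NT is the 2HG producing partner of a matched IDH1 knockdown line; 0% = DMSO-treated cells and -100% = media-only wells without cells; nearly all actives have a fitted effect of over 55% in size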
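750 cells/well, RPMI + 5% FBS; 2 h settle, compound pin-transfer, 48 h at 37 degrees C. CellTiter-Glo 10 min RT, luminescence. Normalized to DMSO and media-only wells.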
HT1080 IDH1KD tx: HT-1080 IDH1 knockdown cell toxicity (counter line). HT-1080 IDH1 knockdown viability, ATP luminescence, 48 h. Potency, µM (top dose mostly 46.1 µM), for inactives: at the highest dose activity, negative = toxicity, hits mostly cytotoxic. 360,000 compounds, 2% hits;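 further: 0% = DMSO wells and -100% = cell-free medium wells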
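Viability of IDH1-knockdown HT-1080 fibrosarcoma cells was assessed by CellTiter-Glo after 48 h at 37 °C with titrated compound; concentration-effect curves were classified by fit quality and response size.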
KB-3-1 tox: KB-3-1 parental cell cytotoxicity; KB-3-1 viability, CellTiter-Glo ATP luminescence, 72 h; Potency, µM (series often up to 46.1 µM), actives largely listed as cytotoxic; AID 1347075; 400,000 compounds, 1.4% hits; further: nearly all actives have a fitted effect of over 60% in size
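Luminescent ATP read-out (CellTiter-Glo) measures survival of drug-naive KB-3-1 cells after 72 h compound exposure at 37 °C. Titration series was screened from lowest to highest concentration, with DMSO vehicle plates as background controls.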
TDP1 cell noCPT: qHTS for Inhibitors of human tyrosyl-DNA phosphodiesterase 1 (TDP1): qHTS in cells in absence of CPT | AID 686978, 2013 | Potency, µM (series often up to 46.2 µM), inactives show top-dose activity change, negative = growth inhibition, actives largely listed as inhibitors | DT40 Tdp1-/- hTDP1 cells, no CPT, ATP luminescence, 48 h | 420,000 compounds, 15% hits; further: nearly all actives have a fitted effect of over 55% in size
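Stably hTDP1-transfected Tdp1-null chicken DT40 cells were treated with library compounds minus camptothecin and grown for at least 48 hr at 37 °C, after which cellular ATP was quantified by luminescence.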
The depositor's hits bear a star; i = inactive; ? = inconclusive; / = no result shown; [ ] = dose if it differs, or a comment. The call rests on the fitted dose curve; in most records, active means well fitted curve in the direction sought with a large enough effect; inconclusive means small, poorly fitted or top-dose-only effect, or another doubt; inactive means no such curve, though single readings can be large; an effect the other way counts as inactive or inconclusive. Unless noted, on the % scale 0 is the no-effect control and ±100 the full control effect; potency means the concentration at half of the fitted maximal effect.

SMILES	KB-V1 MDR tox	DT40 TDP1 CPT	HT1080NT lethal	HT1080 IDH1KD tx	KB-3-1 tox	TDP1 cell noCPT
CC1(C)COC2(OC1)C(=O)N(CN1CCOCC1)c1ccccc12	?	?	8%	15%	i	?
O=C(NNC(=O)c1ccccc1Br)c1ccncc1	?	-12%	11%	11%	i	24%
COc1ccc(C(=O)C=Cc2ccc3c(c2)OCO3)cc1OC	?	-21%	-15%	-14%	?	?
Cn1c(=O)c(Cc2ccccc2)c(O)c2ccccc21	i	?	0%[9.24 µM]	-13%	i	-15%
Cc1ccc2nc(Cl)c3cc(C(=O)N4CCCC(C)C4)sc3c2c1 (stereo not drawn)	i	?	/	/	i	?
COc1ccc(-c2c(-c3cc(OC)cc(OC)c3)n(C)c3ccc(-c4ccc(N(C)C)nc4)cc23)cc1	i	21µM*	0%	0%	i	18µM*
CCOC(=O)c1ccc(S(=O)(=O)NNc2ccc(C(F)(F)F)cn2)cc1	?	-19%	-1%	1%	i	20%
CCCCC(c1nnnn1CC1CCCO1)N1CCN(c2nc3ccccc3s2)CC1 (stereo not drawn)	i	23µM*	-18%	-11%	i	?
COc1cccc(CCOC(=O)c2c(-c3ccsc3)oc3c2C(OC(C)=O)CCC3)c1 (stereo not drawn)	?	?	-19%	-12%	i	?
COCCN1C(=O)N(c2cccc(C)c2)C(=O)C1CC(=O)Nc1ccc(OC)cc1 (stereo not drawn)	i	-18%	-1%	2%	i	13%
CCN(CCC(=O)O)c1ccc(/C=C/c2ccnc3ccccc23)cc1	i	2%	/	/	i	?
CS(=O)(=O)c1nc(-c2ccc(Br)cc2)cc(-c2ccccc2)c1C#N	i	4.1µM*	?	?	?	2.6µM*
CC1CN(c2ccc([N+](=O)[O-])c(NCCOc3ccccc3)c2)CCN1 (stereo not drawn)	?	?	15µM*	16µM*	i	?
Cc1ccc(S(=O)(=O)N(C)CC(=O)Nc2ccncc2)cc1	i	?	5%	-3%	i	?
CN(Cc1nc(-c2ccc(Cl)cc2)no1)S(=O)(=O)c1ccccc1	i	?	/	/	i	?
CC1CCN(c2[nH]c(=S)c(C#N)c3c2CCCC3)CC1	i	?	8%	10%	i	?
COc1cc2c3c(c1)c(N=NC(N)=S)c(O)n3C(C)(C)C=C2C	i	4.6µM*	-7%	-4%	i	5.2µM*
COc1ccc(C=CC(=O)c2ccc3cc(OC)c(OC)cc3c2)cc1OC	i	?	-24%	?	?	5.8µM*
CN(C)S(=O)(=O)c1ccc(NC(=O)CSc2nc3ccccc3n2-c2ccccc2)cc1	i	?	-8%	-2%	i	21µM*
COC(=O)c1ccc(OC(=O)c2ccncc2)cc1O	i	-6%	23%	10%	i	15%
O=C(/C=C/c1ccc(O)cc1)c1ccccc1O	/	26µM*	/	/	/	15µM*
COc1ccc(-c2n[nH]c3c2C(c2ccc(OC)c(OC)c2)N(c2ccccc2)C3=O)cc1 (stereo not drawn)	15µM*	?	?	?	?	?
Cc1ccc(OCc2cc(C(=O)NC3CCOC3)no2)cc1C (stereo not drawn)	?	-14%	3%	0%	i	-4%
